Screening data deposited in PubChem by National Center for Advancing Translational Sciences (NCATS).
In the library only some 13% were active in any assay of this set; here they are far more common.
FMDV antiviral: foot and mouth disease virus antiviral activity | 410,000 compounds, 1.2% hits | FMDV antiviral cell-based qHTS | Potency, µM (titrated, usually from 57.9 µM), most hits filed as inhibitors; calls by dose curve; tested in HEK293T cells; further: read-out not given here; nearly all actives have a fitted effect of over 45% in size
CHX counter: counter-screen for Shiga toxin inhibitors: cycloheximide protein synthesis inhibition; max response, %; AID 2314; cell reporter, cycloheximide protein synthesis inhibition counterscreen; 300,000 compounds, 12% hits; in the data active means max response mostly above about 13%, no sharp cut-off; inactive means mostly below about 14%; further: read at 38.3 µM for the half of the compounds with a filed dose
Shiga inhibitor: blocks Shiga toxin action in Vero cells; Vero cells, Shiga toxin protein synthesis inhibition reporter; inhibition, % at 38.7 µM; 290,000 compounds, 9.2% hits; AID 2315; in the data active means inhibition mostly above about 28%, no sharp cut-off; inactive means mostly below about 43%
HCV inh: blocks hepatitis C virus; Huh7.5.1 HCVcc-Cre infection, luciferase reporter, 44 h; Potency, µM (top dose mostly 41.8 µM), usual class: inhibitors; 340,000 compounds, 3.4% hits; active means well fitted inhibition curve with a large enough effect; inconclusive means small, poorly fitted or top-dose-only effect, or another doubt; inactive means no such curve, though single readings can be large or run the other way
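Antiviral activity was scored by luciferase reporter output from cells infected with HCVcc-Cre (~0.5 moi) in presence of compound, 44 h infection period, cells seeded 1,000/well 4 h prior.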
LASV entry inh: inhibitors of Lassa virus binding or cell entry. Lassa virus pseudotype entry inhibition, cell reporter. Potency, µM (series often up to 37.9 µM), most hits filed as inhibitors. 300,000 compounds, 1.2% hits; calls by dose curve; tested in HEK293 cells; further: nearly all actives have a fitted effect of over 50% in size
Marburg entry inh: inhibitors of Marburg virus binding or cell entry | 300,000 compounds, 1.8% hits | Marburg virus pseudotyped entry inhibition, cell reporter | Potency, µM (titrated, usually from 37.8 µM), usual class: inhibitors; calls by dose curve; tested in HEK293 cells
Large screens that a line does not name were inactive.

O=C(Nc1ccc(Cl)cc1)C1CCCN(c2cnccn2)C1 (stereo not given)	CHX counter 24 (no result: LASV entry inh, Marburg entry inh)
CCN1CCN(C(=O)C2(NC(=O)Nc3ccccc3Cl)CCCCC2)CC1	none
COc1ccccc1NC(=O)CSc1nncn1-c1cccnc1	none
Cc1csc(NC(=O)c2ccccc2)n1	CHX counter 43 (no result: Shiga inhibitor, LASV entry inh, Marburg entry inh)
CCC(C)(C)NC(=O)C(c1ccc(F)cc1)N(Cc1ccc(OC)cc1)C(=O)c1cnccn1 (stereo not given)	CHX counter 31, Shiga inhibitor 60
COc1ccccc1N1CCN(c2nnc(-c3ccc(F)cc3)c3ccccc23)CC1	FMDV antiviral 20µM
CCCCNS(=O)(=O)c1ccc(S(=O)(=O)NCc2ccncc2)cc1	HCV inh 10µM (no result: FMDV antiviral)
O=C(O)c1ccc(/C=N\Nc2ccccn2)cc1	none (no result: CHX counter, Shiga inhibitor)
Cc1nn(Cc2c(F)c(F)c(F)c(F)c2F)c(C)c1NC(=O)c1ccc(COc2cc(Cl)ccc2Cl)cc1	CHX counter 54, Shiga inhibitor 109, HCV inh inconclusive
CN(CC(=O)N1CCN(c2ccc(F)cc2)CC1)S(=O)(=O)c1ccc2c(c1)c(=O)n(C)c(=O)n2C	none (no result: LASV entry inh, Marburg entry inh)
COc1ccc(-n2nc3cc(N)c(Br)cc3n2)cc1	CHX counter 30.2, HCV inh inconclusive, LASV entry inh inconclusive (no result: Shiga inhibitor)
CN(CCOc1ccc(Cl)cc1)C(=O)c1ccccc1SCC(=O)N1CCCC1	FMDV antiviral inconclusive, HCV inh 10µM (no result: CHX counter, Shiga inhibitor, LASV entry inh, Marburg entry inh)
O=S(=O)(NC1=NCCCCC1)c1cccs1	none
CN(C)c1ccc(NC(=O)Nc2ccc3snnc3c2)cc1	CHX counter 27.0, Shiga inhibitor 45.5
COc1ccc(NC(=O)C2CCN(c3nc(C)cc(C)n3)CC2)cc1	none
CCOC(=O)c1nn(-c2c(C)n(C)n(-c3ccccc3)c2=O)cc1O	none
NC(=O)c1c(NC(=O)c2ccccc2)sc2c1CCC2	CHX counter 64.1, Shiga inhibitor 78.3, LASV entry inh inconclusive
COc1ccc(NC(=O)c2oc3ccccc3c2NC(=O)c2cc3ccccc3o2)c(OC)c1	none (no result: CHX counter, Shiga inhibitor, HCV inh)
O=C(Nc1ccc(Cl)cc1)c1ccco1	CHX counter 33, Marburg entry inh inconclusive
O=C(c1ccco1)N1CCN(c2ncnc3sc4c(c23)CCC4)CC1	FMDV antiviral inconclusive, HCV inh inconclusive
CCc1nc2c(OCC(=O)c3ccc(F)cc3)cccn2c1N(C)C(=O)c1ccccc1F	none (no result: CHX counter, Shiga inhibitor, HCV inh, LASV entry inh, Marburg entry inh)
COc1cccc(-c2cccc(NC(=O)C3CCN(Cc4cnn(C)c4)CC3)c2)c1	none
CCOC(=O)C1=C(CC)Nc2ccccc2N=C1NC(=O)Nc1ccc(Cl)c(Cl)c1	HCV inh inconclusive, LASV entry inh inconclusive, Marburg entry inh inconclusive
CC(=O)Nc1ccc(SCC(=O)c2ccc(Br)s2)cc1	CHX counter 21.2, Shiga inhibitor 36.9
Cc1ccc(OCC(=O)Nc2ccc3c(c2)ncn3C)cc1	none (no result: CHX counter, Shiga inhibitor)
Cc1ccc(-c2nnc(N3CCC(C)CC3)c3ccccc23)cc1	FMDV antiviral inconclusive, HCV inh inconclusive (no result: LASV entry inh, Marburg entry inh)
CCc1cccc(NC(=O)COC(=O)c2c(-c3ccccc3)noc2C)c1	none (no result: CHX counter, Shiga inhibitor, HCV inh, LASV entry inh, Marburg entry inh)
COc1cc2c(cc1OC)C1=NC(=O)CN1C(SCc1ccccc1C)=N2	HCV inh inconclusive, Marburg entry inh inconclusive
COC(=O)[C@]12CCCCC=C1N(Cc1ccco1)C(=O)[C@H](CC(=O)NCc1ccc(OC)c(OC)c1)C2	none (no result: CHX counter, Shiga inhibitor, HCV inh, LASV entry inh, Marburg entry inh)
Cc1cc(-c2ccccc2)cc(-c2ccccc2)[n+]1CCc1ccccc1	FMDV antiviral 20µM, HCV inh inconclusive (no result: CHX counter, Shiga inhibitor, LASV entry inh, Marburg entry inh)
CCOC(=O)[C@]12CCCC=C1N(Cc1ccc3c(c1)OCO3)C(=O)[C@H](CC(=O)NCC1CCCCC1)C2	none (no result: CHX counter, Shiga inhibitor, HCV inh, LASV entry inh, Marburg entry inh)
CN1CCN(CC(O)COc2ccc(C34CC5CC(CC(C5)C3)C4)cc2)CC1 (stereo not given)	HCV inh 10µM, Marburg entry inh inconclusive
Cc1ccc(-c2nc3cccnc3s2)cc1NS(=O)(=O)c1ccc2c(c1)OCCO2	CHX counter 40, Shiga inhibitor 19, HCV inh inconclusive (no result: LASV entry inh, Marburg entry inh)
CCOC(=O)C(NC(=O)c1cccc(Cl)c1)(Nc1sc2c(c1C(N)=O)CCC2)C(F)(F)F (stereo not given)	FMDV antiviral inconclusive, HCV inh 13µM, LASV entry inh inconclusive
Cn1ncc(Cl)c1C(=O)N1CCN(c2cccc(Cl)c2)CC1	HCV inh inconclusive, LASV entry inh inconclusive, Marburg entry inh inconclusive
Cc1occc1-c1nc(-c2ccncc2)no1	CHX counter 33.6, Shiga inhibitor 79.8
Cc1csc(NC(=O)c2cccnc2Cl)n1	Marburg entry inh inconclusive (no result: CHX counter, Shiga inhibitor)
CC1(C)CC(=O)C2=C(C1)OC1=C(C(=O)CC(C)(C)C1)C2(C)C	none (no result: FMDV antiviral)
O=S1(=O)N=C(Nc2ccc(O)cc2)c2ccccc21	none (no result: LASV entry inh, Marburg entry inh)
Cc1ccc(C)c(N2CCN(C(=O)C(Cc3ccccc3)n3cccc3)CC2)c1 (stereo not given)	FMDV antiviral inconclusive, HCV inh inconclusive (no result: LASV entry inh)
O=C(/C=C/c1cccs1)Nc1scc(-c2ccccc2)c1C(=O)O	CHX counter 44.2, Shiga inhibitor 91.5, LASV entry inh inconclusive, Marburg entry inh inconclusive
O=C(OCCOc1cccc(Cl)c1)c1ccc2ncsc2c1	CHX counter 17.1 (no result: LASV entry inh)
COc1ccc(CNC(=O)CN(Cc2ccc(Cl)cc2)S(=O)(=O)c2ccccc2)cc1	FMDV antiviral 28.2µM, LASV entry inh inconclusive, Marburg entry inh inconclusive
COc1cc(CC(=O)Nc2nc(-c3ccccc3)c(C(C)=O)s2)cc(OC)c1OC	HCV inh 13µM, LASV entry inh inconclusive
COc1ccc(C(=O)N2CCC[C@@]3(CCN(Cc4ccncc4)C3)C2)cc1	none (no result: CHX counter, Shiga inhibitor, HCV inh, LASV entry inh, Marburg entry inh)
CC(C)NC(=S)N=Nc1c(O)[nH]c2ccc([N+](=O)[O-])cc12	FMDV antiviral inconclusive, HCV inh 1.12µM, LASV entry inh inconclusive
Cc1ccc(OCCSc2ncnc3nc[nH]c23)cc1	CHX counter 61, HCV inh inconclusive, LASV entry inh inconclusive, Marburg entry inh inconclusive
O=C(Nc1ccon1)c1ccc(Cl)c(S(=O)(=O)N2CCCCC2)c1	none
CCC(CC)NC(=O)c1ccc2nc[nH]c2c1	none
CN(Cc1ccsc1)C(=O)CCc1nnc(CCCc2ccccc2)o1	CHX counter 47, Shiga inhibitor 124 (no result: LASV entry inh, Marburg entry inh)
CCCn1c2ccccc2c2cnn(CC(=O)NC3CCCC(C)C3C)c(=O)c21 (stereo not given)	none (no result: LASV entry inh, Marburg entry inh)
NS(=O)(=O)c1ccc(CCNCC(=O)N2CCC(Cc3ccccc3)CC2)cc1	HCV inh 11µM (no result: LASV entry inh, Marburg entry inh)
Cc1c(Cl)cccc1NC(=O)CCC(=O)c1cccs1	none (no result: LASV entry inh, Marburg entry inh)
O=c1ccc(-c2ccccc2)nn1Cc1ccc(Cl)cc1	FMDV antiviral inconclusive (no result: CHX counter, Shiga inhibitor, LASV entry inh, Marburg entry inh)
COc1cc(NC(=O)C2CSC3(C)CCC(=O)N23)c(OC)cc1Cl (stereo not given)	HCV inh 10µM (no result: CHX counter, Shiga inhibitor)
O=C(NC1(C(F)(F)F)C(=O)Nc2c1c(=O)[nH]c(=O)n2-c1ccccc1)c1ccccc1Cl (stereo not given)	none (no result: CHX counter, Shiga inhibitor, HCV inh, Marburg entry inh)
COc1cc(CCN(C(=O)c2cc3ccccc3[nH]2)C(C)c2nc3ccccc3[nH]2)cc(OC)c1 (stereo not given)	none (no result: CHX counter, Shiga inhibitor, HCV inh, LASV entry inh, Marburg entry inh)
